High-throughput results deposited in PubChem by National Center for Advancing Translational Sciences (NCATS).
HP1b chromo inh: blocks HP1-beta chromodomain binding to methylated histone tails | P83916 | AlphaScreen HP1-beta / biotin-H3K9me3 peptide binding | Potency, µM (highest dose often 114 µM), for the others: at the highest dose activity change, negative = inhibition, hits mostly inhibitors | 390,000 compounds, 0.56% hits | AID 540317; further: potency means the concentration at half of the fitted maximal effect; nearly all actives have a fitted effect of over 70% in size
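AlphaScreen: HP1-beta (50 nM) preformed 30 min with biotin-H3(1-18)K9me3 peptide (50 nM) in PBS pH 7.4, 0.01% Tween-20. Compound added for 30 min at RT, then streptavidin donor/nickel chelate acceptor beads (10 ug/mL) for 30 min.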
BAZ2B inh: BAZ2B (human) inhibition; 360,000 compounds, 4.4% hits; Potency, µM (doses to about 114 µM), inactives show top-dose activity change, negative = inhibition, most hits filed as inhibitors; AlphaScreen BAZ2B-H3K14Ac peptide displacement; Q9UIF8; further: potency means the concentration at half of the fitted maximal effect; on the % scale 0 is the no-effect control and ±100 the full control effect; nearly all actives have a fitted effect of over 60% in size
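Compounds, titrated to a top concentration of 110 uM, were incubated 30 min at room temperature with preformed BAZ2B/acetyl-K14 H3 peptide complex (50 nM each). Proximity signal was measured by AlphaScreen after 20 min with beads.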
PI5P4K alpha inh: inhibitors of human PI5P4K alpha | max response, % | AID 652105 | PI5P4Kalpha enzyme, ADP-Glo luminescence, 60 min; hits give low values | P48426 | 330,000 compounds, 1.2% hits; active means max response of -50% or lower; inconclusive means between -30% and -50%; inactive means -30% or higher; further: value at the top dose of about 77 µM; on the % scale 0 is the no-effect control and ±100 the full control effect
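Reactions run in 0.038 M HEPES pH 7.4, 0.28 mM EGTA, 0.1% CHAPS and 5% DMSO, with PI5P4Kalpha, substrate, compound and 5 microM ATP final, one hour at room temperature. Readout is ADP-Glo luminescence.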
G9a inh: inhibitors of human histone lysine methyltransferase G9a. Potency, µM (titrated, usually from 102 µM), without a hit: top-dose activity, negative = inhibition, hits mostly inhibitors. G9a H3K9 monomethylation, AlphaScreen, 2 h. 350,000 compounds, 8.8% hits. Q96KQ7; further: potency means the concentration at half of the fitted maximal effect; on the % scale 0 is the no-effect control and ±100 the full control effect; nearly all actives have a fitted effect of over 75% in size
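Methyltransferase reactions run at room temperature for 2 h (20 nM enzyme, 500 nM biotin-H3K9 peptide, 20 uM SAM) after a 15 min compound preincubation; product detected by AlphaScreen beads and anti-H3K9me1 antibody.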
PLK1 PBD inh: inhibitors of human PLK1 polo-box domain binding. 360,000 compounds, 2.8% hits. Plk1 PBD binding of FITC phosphopeptide, fluorescence polarization. Potency, µM, inactives show max response, negative = inhibition, most hits filed as inhibitors. AID 720504; further: potency means the concentration at half of the fitted maximal effect; series mostly up to about 57 µM; on the % scale 0 is the no-effect control and ±100 the full control effect; nearly all actives have a fitted effect of over 65% in size
Target sequence (P53350 whole entry, looked up, the tested form may be a part): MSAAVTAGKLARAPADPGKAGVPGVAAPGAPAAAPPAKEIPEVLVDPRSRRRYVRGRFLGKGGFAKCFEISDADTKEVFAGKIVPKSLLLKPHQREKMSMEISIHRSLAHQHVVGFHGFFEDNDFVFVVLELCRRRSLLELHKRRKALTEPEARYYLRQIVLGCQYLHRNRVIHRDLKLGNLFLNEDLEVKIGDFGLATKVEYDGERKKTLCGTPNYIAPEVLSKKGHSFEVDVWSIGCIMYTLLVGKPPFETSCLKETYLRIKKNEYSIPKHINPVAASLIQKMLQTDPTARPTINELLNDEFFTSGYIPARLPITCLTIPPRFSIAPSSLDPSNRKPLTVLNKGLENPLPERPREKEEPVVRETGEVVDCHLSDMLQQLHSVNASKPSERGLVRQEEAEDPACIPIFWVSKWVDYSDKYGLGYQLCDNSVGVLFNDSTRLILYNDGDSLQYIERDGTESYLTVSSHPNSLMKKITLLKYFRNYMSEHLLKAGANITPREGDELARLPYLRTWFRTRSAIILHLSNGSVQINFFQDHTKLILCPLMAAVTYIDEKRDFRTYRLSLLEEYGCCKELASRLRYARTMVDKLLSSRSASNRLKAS
JMJD2A Tudor inh: JMJD2A Tudor domain (human) inhibition; Potency, µM (top dose mostly 114 µM), without a hit: top-dose activity change, negative = inhibition, usual class: inhibitors; AlphaScreen JMJD2A-Tudor / H3K4me3 peptide binding; 390,000 compounds, 4.4% hits; further: potency means the concentration at half of the fitted maximal effect; on the % scale 0 is the no-effect control and ±100 the full control effect; nearly all actives have a fitted effect of over 50% in size
TbPYK inh: Trypanosoma brucei pyruvate kinase inhibition, cherry-pick confirmation; recombinant TbPYK, Kinase-Glo ATP luminescence; Potency, µM (highest dose often 76.9 µM), for the others: at the highest dose activity change, negative = inhibition, hits mostly inhibitors; shares compounds with PLK1 PBD inh; 890 compounds, 67% hits; further: potency means the concentration at half of the fitted maximal effect; on the % scale 0 is the no-effect control and ±100 the full control effect; nearly all actives have a fitted effect of over 70% in size
TbPYK orthogonal: TbPYK inhibition, orthogonal confirmation; shares compounds with PLK1 PBD inh; recombinant TbPYK, ADP-Glo luminescence, 60 min; Potency, µM (series often up to 76.9 µM), for inactives: top-dose activity change, negative = inhibition, usual class: inhibitors; 890 compounds, 62% hits; AID 720584; further: potency means the concentration at half of the fitted maximal effect; on the % scale 0 is the no-effect control and ±100 the full control effect; nearly all actives have a fitted effect of over 75% in size
The depositor's hits bear a star; ? = inconclusive; . = not tested or not shown; [ ] = another dose, or the depositor's remark. Sampled rows, rich in hits. Any-hit rate of the full collection: about 12%. Unless noted, the call rests on the fitted dose curve; in most records, active means well fitted curve in the direction sought with a large enough effect; inconclusive means small, poorly fitted or top-dose-only effect, or another doubt; inactive means no such curve, though single readings can be large; an effect the other way counts as inactive or inconclusive.

SMILES	HP1b chromo inh	BAZ2B inh	PI5P4K alpha inh	G9a inh	PLK1 PBD inh	JMJD2A Tudor inh	TbPYK inh	TbPYK orthogonal
O=C1NC(=O)C(=Cc2ccc(OCC(=O)N3CCOCC3)cc2)C(=O)N1	54%	-4%	?	?	27µM*	-11%	18µM*	?
C(=NC12CN3CN(CN(C3)C1)C2)c1cccs1	26%	6%	.	13%[0.501 µM]	-1%	-5%	.	.
NS(=O)(=O)c1ccc(-c2ccc(C=C3C(=O)NC(=O)NC3=O)o2)cc1	12%	-34%	-64*	10µM*	2.7µM*	?	1.8µM*	6.3µM*
O=C(O)c1ccccc1-c1ccc(C=C2C(=O)N(c3ccccc3)C(=S)N(c3ccccc3)C2=O)o1	-17%	71µM*	?	18%[0.501 µM]	2.7µM*	50µM*	32µM*	40µM*
O=C1NC(=O)C(=Cc2ccsc2)C(=O)N1	50%	4%	?	-24%	6.7µM*	6%	14µM*	?
CC(=O)n1cc(C=C2C(=O)NC(=O)NC2=O)c2ccccc21	32%	-16%	?	10µM*	4.2µM*	?	22µM*	35µM*
O=C1NC(=O)C(=Cc2cccs2)C(=O)N1	15%[57 µM]	.	-19	.	2.7µM*	0%	14µM*	32µM*
COc1cc(/C=C2\C(=O)NC(=O)N(c3ccccc3)C2=O)cc(OC)c1OC	18%	-37%	?	?	13µM*	-25%	?	?
c1ccc2c(c1)[nH]c1cnccc12	52%	14%	1	81%[59 µM]	-17%	-23%	.	.
COc1ccc(NC(=O)c2cccn(Cc3ccc(Cl)cc3)c2=O)c(OC)c1	11%[57 µM]	0%	.	4%[59 µM]	.	-20%	.	.
CCOc1ccccc1N1C(=O)NC(=O)/C(=C/c2ccc3c4c(cccc24)CC3)C1=O	31%	50µM*	-64*	27%[0.501 µM]	6.7µM*	79µM*	?	?
O=C1NC(=S)NC(=O)C1=Cc1ccc(Br)s1	?	56µM*	-85*	.	2.1µM*	28µM*	10µM*	16µM*
O=C1NC(=O)C(=Cc2cc3c(cc2[N+](=O)[O-])OCO3)C(=O)N1	0%	-29%	?	7.9µM*	13µM*	-35%	8.9µM*	?
O=C(NC(=S)N1C[C@H]2C[C@H](C1)c1cccc(=O)n1C2)c1ccc(Cl)cc1	11%	-7%	4	?	0%	?	.	.
O=C(C[N+]12CCC(CC1)C(OC(=O)c1ccccc1)C2)c1ccc([N+](=O)[O-])cc1 (stereo unspecified)	32%	-4%	2	.	-7%	-10%	.	.
O=C1NC(=O)N(c2cccc(Br)c2)C(=O)/C1=C/c1ccsc1	29%	-2%	-64*	10µM*	2.4µM*	-11%	?	?
COc1ccc(OC)c(N2C(=O)NC(=O)/C(=C\c3ccc([N+](=O)[O-])s3)C2=O)c1	25µM*	28µM*	-61*	8.9µM*	2.7µM*	28µM*	2.8µM*	?
N#Cc1ccc(C(=O)N2CCN(c3nc4ccc(F)cc4s3)CC2)cc1	40%	0%	.	5%[59 µM]	.	0%	.	.
CN1CCN(c2ccc(N)c(N3CCN(C)CC3)c2)CC1	-8%	?	1	?	-2%	-30%	.	.
Clc1ccccc1-c1cncnc1NCCc1cnc[nH]1	.	.	.	0%[0.501 µM]	.	.	.	.
O=C1NC(=O)N(Cc2ccccc2)C(=O)/C1=C\c1ccco1	?	40µM*	-86*	35µM*	2.1µM*	?	32µM*	?
COP(=O)(OC)c1nc(-c2cccc3ccccc23)oc1NCCc1ccccc1	101%	4%	25	-2%[59 µM]	-5%	65%	.	.
CCCC(C)C1(CC)C(=O)NC(=S)NC1=O (stereo unspecified)	.	.	.	26%[59 µM]	.	.	.	.
O=C(O)CCn1cc(C=C2C(=O)NC(=S)NC2=O)c(-c2cccc(Cl)c2)n1	3%	?	-86*	2.5µM*	4.7µM*	50µM*	7.1µM*	?
C=C1CC2C(CC[C@]3(C)C(=O)CCC23)[C@]2(C)C=CC(=O)C=C12 (stereo partly specified)	.	.	.	21%[59 µM]	.	.	.	.
CC(C)CC(NP(=O)(O)O[C@@H]1O[C@@H](C)[C@H](O)[C@@H](O)[C@H]1O)C(=O)NC(Cc1c[nH]c2ccccc12)C(=O)O (stereo partly specified)	.	.	.	49%[59 µM]	.	.	.	.
O=P1(Oc2ccccc2)CC=CC(COC(c2ccccc2)(c2ccccc2)c2ccccc2)O1 (stereo unspecified)	20%	.	.	.	.	-30%	.	.
